Laboratory results as given in paper PMC4336329 (PLoS ONE, 2015).
The campaign covered roughly 310,000 compounds. About 14,000 (4.5%) showed an effect of 50% or more. The effect is printed as a negative number. The list comes from a sample in which strong results are over-represented; it also holds similar structures and randomly drawn compounds.
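Note: peak tail current of the secondary pulse compared with the same well before compound.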

What follows are molecules tested against human ether-à-go-go-related gene (hERG) potassium channel (human, UniProt Q12809) (assay: primary screen, population patch clamp on CHO cells stably expressing hERG; higher = less effect of the substance).
Chain of human ether-à-go-go-related gene (hERG) potassium channel (Q12809 whole entry, looked up): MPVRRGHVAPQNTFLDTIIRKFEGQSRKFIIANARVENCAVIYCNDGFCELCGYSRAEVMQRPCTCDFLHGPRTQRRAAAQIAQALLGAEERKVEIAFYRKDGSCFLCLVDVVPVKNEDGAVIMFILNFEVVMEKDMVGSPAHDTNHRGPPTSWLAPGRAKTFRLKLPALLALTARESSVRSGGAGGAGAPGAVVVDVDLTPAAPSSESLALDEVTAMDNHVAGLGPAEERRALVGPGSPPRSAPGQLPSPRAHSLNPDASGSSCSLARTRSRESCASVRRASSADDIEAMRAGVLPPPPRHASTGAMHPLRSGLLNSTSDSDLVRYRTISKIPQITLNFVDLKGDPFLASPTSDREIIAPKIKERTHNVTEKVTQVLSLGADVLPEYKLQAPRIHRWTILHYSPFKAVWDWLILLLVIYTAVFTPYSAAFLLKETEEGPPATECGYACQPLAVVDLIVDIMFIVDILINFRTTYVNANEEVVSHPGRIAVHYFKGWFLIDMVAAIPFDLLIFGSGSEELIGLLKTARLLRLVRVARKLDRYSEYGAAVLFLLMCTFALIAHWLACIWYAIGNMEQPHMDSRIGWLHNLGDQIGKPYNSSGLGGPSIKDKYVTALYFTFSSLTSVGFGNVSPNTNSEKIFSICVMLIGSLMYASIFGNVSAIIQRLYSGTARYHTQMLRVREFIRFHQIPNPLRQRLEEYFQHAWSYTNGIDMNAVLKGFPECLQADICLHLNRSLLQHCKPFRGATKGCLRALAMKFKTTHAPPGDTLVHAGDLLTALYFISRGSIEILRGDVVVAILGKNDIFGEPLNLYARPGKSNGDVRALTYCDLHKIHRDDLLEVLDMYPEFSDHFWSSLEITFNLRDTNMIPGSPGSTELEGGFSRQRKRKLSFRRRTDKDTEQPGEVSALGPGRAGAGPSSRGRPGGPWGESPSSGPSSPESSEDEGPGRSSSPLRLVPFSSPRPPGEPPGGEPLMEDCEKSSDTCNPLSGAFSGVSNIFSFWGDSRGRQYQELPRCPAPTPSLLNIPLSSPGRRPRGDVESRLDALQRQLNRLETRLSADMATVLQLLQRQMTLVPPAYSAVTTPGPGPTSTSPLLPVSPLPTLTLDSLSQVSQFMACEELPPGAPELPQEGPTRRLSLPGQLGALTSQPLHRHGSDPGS
With CCSC1=C(C#N)C(c2ccc3c(c2)OCO3)C2=C(CCCC2=O)N1 (stereo not shown) the “hERG current change (%, negative = inhibition) at 10uM” value was -23.4%.
With COc1cccc2sc(N(CCCN(C)C)C(=O)c3ccc(S(=O)(=O)N4CCc5ccccc5C4)cc3)nc12.Cl the “hERG current change (%, negative = inhibition) at 10uM” value was 3.58%.
For CCCc1c(-c2ccc(O)cc2)nn(-c2ccc(O)cc2)c1-c1ccc(O)cc1, the “hERG current change (%, negative = inhibition) at 10uM” value was 12.6%.
For CN([C@@H](C(=O)OC(C)(C)C)c1ccccc1)S(=O)(=O)c1cccc(S(=O)(=O)N(C)[C@@H](C(=O)OC(C)(C)C)c2ccccc2)c1, the “hERG current change (%, negative = inhibition) at 10uM” value was 14.3%.
For COc1ccc(-c2cc(=NC(CC(C)C)C(=O)O)c3cc(C)ccc3o2)cc1 (stereo not shown), the “hERG current change (%, negative = inhibition) at 10uM” value was -56.5%.
With COc1cc(C(=O)N2CCN(c3ccccc3O)CC2)ccc1OCC(=O)N1CCOCC1 the “hERG current change (%, negative = inhibition) at 10uM” value was 3.06%.
In the case of CCOC(=O)C1(Cc2cccc(OC)c2)CCN(Cc2ccc(C)s2)CC1, the “hERG current change (%, negative = inhibition) at 10uM” value is reported as -67.1%.
In the case of CCC(=NCc1ccccc1)c1c(C(F)(F)F)[nH]n(-c2nc3ccccc3s2)c1=O, the “hERG current change (%, negative = inhibition) at 10uM” value is reported as 12.6%.
For COc1cccc(CN(C)C(=O)CSCC(=O)Nc2cc(C)on2)c1OC, the “hERG current change (%, negative = inhibition) at 10uM” value was 11.6%.
In the case of Cc1ccc(C(CNS(=O)(=O)c2ccc(F)cc2C)N2CCN(C)CC2)cc1 (stereo not shown), the “hERG current change (%, negative = inhibition) at 10uM” value is reported as -57%.
With CCOc1ccc(NC(=O)CN(C)CC(=O)NC(C)c2ccccc2)cc1OCC (stereo not shown) the “hERG current change (%, negative = inhibition) at 10uM” value was 6.58%.
With CCCOc1ccc(C(=O)N2CCN(c3ccc(NC(=O)CC)cc3Cl)CC2)cc1 the “hERG current change (%, negative = inhibition) at 10uM” value was -77%.
With Cc1nnn(-c2nonc2N)c1C(=O)N/N=C/c1cccc2ccccc12 the “hERG current change (%, negative = inhibition) at 10uM” value was -7.26%.
With COCC(=O)Nc1nnc(COc2ccc(Cl)cc2)s1 the “hERG current change (%, negative = inhibition) at 10uM” value was -0.556%.
In the case of OC(CN1CCCCC1)Cn1c2ccccc2c2cc(Br)ccc21 (stereo not shown), the “hERG current change (%, negative = inhibition) at 10uM” value is reported as -33.1%.
With COc1cc(-c2csc(C)n2)ccc1O the “hERG current change (%, negative = inhibition) at 10uM” value was 8.67%.
With Cc1ccc(C(=O)NCCCn2ccnc2)cn1 the “hERG current change (%, negative = inhibition) at 10uM” value was 4.36%.
In the case of O=C(N/C(=C\c1ccc([N+](=O)[O-])cc1)C(=O)N1CCCCC1)c1ccccc1, the “hERG current change (%, negative = inhibition) at 10uM” value is reported as -76.9%.
In the case of Cc1oc(-c2ccc(Cl)cc2)nc1CN1CCC(C(=O)NCC2CCCO2)CC1 (stereo not shown), the “hERG current change (%, negative = inhibition) at 10uM” value is reported as -70.1%.
For Cc1sc2ncnc(NCCCN3CCCC3=O)c2c1C, the “hERG current change (%, negative = inhibition) at 10uM” value was 3.27%.
CSc1ccc(COC(=O)CCS(=O)(=O)c2ccc(C)cc2)cc1 was tested, and the “hERG current change (%, negative = inhibition) at 10uM” value was -9.83%.
Cc1cccc(NC(=O)CN2C(=O)N/C(=C\c3ccc(-c4cccc(C(=O)O)c4)o3)C2=O)c1 was tested, and the “hERG current change (%, negative = inhibition) at 10uM” value was 19.3%.
O=C(NCCN1CCOCC1)/C(=C\c1ccccc1Cl)NC(=O)c1ccccc1 was tested, and the “hERG current change (%, negative = inhibition) at 10uM” value was -16.2%.
COC(=O)[C@]1(C)N[C@H](c2ccc(SC3CCCCC3)c(OC)c2)[C@@H]2C(=O)N(C)C(=O)[C@@H]21.O=C(O)C(F)(F)F was tested, and the “hERG current change (%, negative = inhibition) at 10uM” value was -16.6%.
For COc1ccc2c(c1)C=C(CN1CCC(CO)(CCc3ccccc3)CC1)CO2, the “hERG current change (%, negative = inhibition) at 10uM” value was -77.1%.
